Measured values taken from PubChem BioAssay (NCATS).
Records with an inconclusive call do not appear. Activity calls are given as the source filed them. The call rests on the fitted dose curve; in most records, active means well fitted cell-killing curve with a large enough effect; inconclusive means small, poorly fitted or top-dose-only effect; inactive means flat fitted curve, though single readings scatter.

Experiment: Cell Viability - NIH 3T3 (AID 541); further: nearly all actives have a fitted effect of over 25% in size;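 on activity change, negative = cytotoxicity: plate controls were DMSO alone for no effect and tamoxifen positive control for full effect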
Settings: NIH 3T3 cell viability, qHTS; activity change, negative = cytotoxicity: at 92.2 µM (top of the series)
Excerpt: NIH Chemical Genomics Center [NCGC]
NIH Molecular Libraries Screening Centers Network [MLSCN]
National Institutes of Environmental Health Sciences [NIEHS]
National Toxicology Program [NTP]
We have developed a 1536-well cell-based assay for quantitative high throughput screening (qHTS) against a number of cell lines to determine in vitro cytotoxicity of small molecules. This particular assay uses the NIH 3T3 fibroblast cell line which is established from NIH Swiss mouse embryo.
NCGC Assay Protocol Summary:
The CellTiter-Glo luminescent cell viability assay (Promega) is a homogeneous method to measure the number of viable cells in culture. The end point readout of this assay is based on quantitation of intracellular ATP, an indicator of metabolic activity, using the luciferase reaction. Luciferase catalyzes the oxidation of beetle Luciferin to oxyluciferin and light in the presence of ATP. The luminescent signal is proportional to amount of ATP present.
Using the CellTiter-Glo luminescent cell viability assay, the amount of cellular ATP was measured in the NIH 3T3 cell line with complete culture medium following compound treatment for 40 hours. The assay was performed in opaque white Kalypsys 1536-well plates. In the screen, tamoxifen and doxorubicin were used as positive controls. Library compounds were measured for their ability to cause acute toxicity in the cell line, as reflected by a decrease in intracellular ATP levels, in a concentration-dependent manner. […] AC50 values were determined from concentration-response data modeled with the standard Hill equation.
qHTS protocol for CellTiter Glo NIH 3T3 cellular assay
[Step] [Parameter] [Value] [Description]
1. Reagent; 5 uL; 1000 NIH 3T3 cells/well
2. Time; 5 hr; 37 °C incubation
4. Controls; 23 nL; Tamoxifen 0.34 uM to 100 uM & Doxorubicin 0.02 nM to 100 uM
5. Time; 40 hr; 37 °C incubation
6. Reagent; 5 uL; CellTiter Glo reagent
7. Time; 20 min; Room Temperature
8. Detection; Luminescence; Viewlux plate reader
Keywords: cell viability, cytotoxicity, NIH 3T3 cell line, luminescence, NTPHTS, NTPHTS_NCGC, NIEHS, EPA, DSSTox, MLSMR, MLSCN, NIH Roadmap, qHTS, NCGC
Potency means the concentration at half of the fitted maximal effect.

Row | SMILES | activity change, negative = cytotoxicity | Potency
1 | CC[C@H](C)C(=O)O[C@H]1C[C@@H](C)C=C2C=C[C@H](C)[C@H](CC[C@@H]3C[C@@H](O)CC(=O)O3)[C@H]21 | -92.8% (active) | 
2 | COc1ccc2cc3[n+](cc2c1OC)CCc1cc2c(cc1-3)OCO2 |  | 1000 nM (active)
3 | C[C@]12C=CC(=O)C=C1CC[C@@H]1[C@@H]2C(=O)C[C@@]2(C)[C@H]1CC[C@]2(O)C(=O)CO | -17% (inactive) | 
4 | CCc1cc(C(N)=S)ccn1 | -7.33% (inactive) | 
5 | O=C(O)c1cc(=O)[nH]c(=O)[nH]1 | -4.07% (inactive) | 
6 | CC1=NN(c2ccccc2)C(=O)C1 | -5.02% (inactive) | 
7 | Cc1nnc(NS(=O)(=O)c2ccc(N)cc2)s1 | -22.7% (inactive) | 
8 | NNC(=O)c1ccncc1 | -5.93% (inactive) | 
9 | CC(=O)[C@H]1CC[C@H]2[C@@H]3CCC4=CC(=O)CC[C@]4(C)[C@H]3CC[C@]12C | -129% (active) | 
10 | CN(C)c1ccc(C(=C2C=CC(=[N+](C)C)C=C2)c2ccc(N(C)C)cc2)cc1 |  | 1000 nM (active)
11 | Cc1cc(NS(=O)(=O)c2ccc(N)cc2)no1 | -14.5% (inactive) | 
12 | CC(=O)Oc1ccccc1C(=O)Nc1ncc([N+](=O)[O-])s1 |  | 31600 nM (active)
13 | Cc1noc(NS(=O)(=O)c2ccc(N)cc2)c1C | -8.82% (inactive) | 
14 | O=C(N[C@H](CO)[C@H](O)c1ccc([N+](=O)[O-])cc1)C(Cl)Cl | -14.2% (inactive) | 
15 | Cc1ncc([N+](=O)[O-])n1CCO | -7.75% (inactive) | 
16 | Cc1ccnc2c1NC(=O)c1cccnc1N2C1CC1 | -11% (inactive) | 
17 | N=C(N)c1ccc(OCCCCCOc2ccc(C(=N)N)cc2)cc1 | -80.1% (active) | 
